{
  "source": "PubChem BioAssay (NCATS)",
  "note": "Results filed as inconclusive are left out. Activity calls are given as the source filed them. Calls follow the shape of the dose curve; as a rule, active = well fitted inhibition curve with a large enough effect; inconclusive = small, poorly fitted or top-dose-only effect; inactive = flat fitted curve, though single readings scatter. % is scaled to controls: 0 for no effect and ±100 for the full control effect; potency is read from the fitted curve at half-maximal effect.",
  "data": [
    {"experiment": "P-glycoprotein substrates identified in KB-8-5-11 adenocarcinoma cell line, qHTS therapeutic library screen (AID 1346987); also: nearly all actives have a fitted effect of over 65% in size", "conditions": "KB-8-5-11 (P-gp overexpressing) viability, CellTiter-Glo, 72 h; series mostly up to 44.5 µM; activity change, negative = cytotoxicity: at the top concentration", "summary_of_the_method": "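KB-8-5-11, a colchicine-selected P-gp-overexpressing KB-3-1 subline, was grown without colchicine for the assay. Cells were seeded at 500 cells/well, dosed in concentration-response and incubated 72 h at 37 degree C, 5% CO2. Viability was read by CellTiter-Glo luminescence.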", "values": [
      {"smiles": "C[C@@H]1CC[C@]2(C(=O)O)CC[C@]3(C)C(=CCC4[C@@]5(C)CC[C@H](O)C(C)(C)C5C(O)C[C@]43C)[C@@H]2[C@]1(C)O", "note": "(some centres undefined)", "outcome": "inactive [at 17.3 µM]"},
      {"smiles": "N#Cc1ccc(-c2cnc3[nH]cc(NC(=O)c4cccnc4)c3c2)cc1", "activity change, negative = cytotoxicity": "-3.38% (inactive)"},
      {"smiles": "C[C@@H]1CCC2C(C)(C)[C@H](O)CC[C@]2(C)[C@@]12Cc1c(O)cc3c(c1O2)CNC3=O", "note": "(some centres undefined)", "activity change, negative = cytotoxicity": "9.38% (inactive)"},
      {"smiles": "CC1(C)CCC2(C(=O)OC3OC(CO)C(O)C(O)C3O)CCC3(C)C(=CCC4C5(C)CCC(OC6OC(C(=O)O)C(OC7OC(CO)C(O)C(O)C7O)C(OC7OC(CO)C(O)C(O)C7O)C6O)C(C)(C)C5CCC43C)C2C1", "note": "(centres undefined)", "activity change, negative = cytotoxicity": "4.92% [at 9.29 µM] (inactive)"},
      {"smiles": "COc1ccc(/C=C/C(=O)O[C@@H]2[C@@H](O)[C@@H](O)[C@H](O[C@@H]3C=C(CO)[C@H]4[C@H](O[C@@H]5O[C@H](CO)[C@@H](O)[C@H](O)[C@H]5O)OC=C[C@H]43)O[C@H]2C)cc1O", "outcome": "inactive [at 17.3 µM]"},
      {"smiles": "C=C(C(=O)O)C1CC(O)C2(C)CCCC(=C)C2C1", "note": "(centres undefined)", "activity change, negative = cytotoxicity": "9.08% (inactive)"},
      {"smiles": "COCCN1CCN(Cc2ccc(-c3n[nH]c4c3C(=O)c3c(NC(=O)NN5CCOCC5)cccc3-4)cc2)CC1", "Potency": "2590 nM (active)"},
      {"smiles": "CC(C)C(C(=O)N(C)C(C)C(N)=O)N(C)C(=O)C1CCCN1C(=O)/C=C/C=C/C(O)C(C)O", "note": "(centres undefined)", "activity change, negative = cytotoxicity": "4.34% [at 17.3 µM] (inactive)"},
      {"smiles": "CC1=CC(=O)[C@H]2C(C)(C)CCC[C@]2(C)[C@@]1(O)CO", "activity change, negative = cytotoxicity": "6.19% (inactive)"}
    ]}
  ]
}
